Data taken from PubChem BioAssay.
Results filed as inconclusive are left out. Active and inactive are the calls of the source. Unless noted, cut-off not given; nearly all actives show AC50 up to about 26 µM.

Key:
[1] = drug combination growth inhibition, ovarian cancer – cell-based, oncology-focused library, rucaparib conditional, profiling panel (AID 1508598;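 active means normalized viability below 100% at a tested concentration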); conditions: patient-derived ovarian cancer cells, CellTiter-Glo viability, 144 h, stronger effect = lower value
[2] = viability loss in pontine glioma line – cell-based, SU-DIPG-XVII, MIPE5.0, CellTiter-Glo, qHTS, dose response (AID 1347060); conditions: CellTiter-Glo ATP luminescence;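 on AC50: cells exposed to compound for 48 hours before viability readout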
[3] = viability loss in pontine glioma line – cell-based, SU-DIPG-XIII, MIPE4.0, CellTiter-Glo, qHTS, dose response (AID 1347061; cut-off not given, nearly all actives have AC50 up to about 37 µM;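 further: cells exposed to compound for 48 hours before readout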); conditions: CellTiter-Glo ATP luminescence
[4] = viability loss in pontine glioma line – cell-based, JHH-DIPG-1, MIPE4.0, CellTiter-Glo, qHTS, dose response (AID 1347062; cut-off not given, nearly all actives have AC50 up to about 27 µM;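 on AC50: cells exposed to compound for two days before readout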); conditions: JHH-DIPG-1 viability, CellTiter-Glo ATP luminescence
[5] = viability loss in pontine glioma line – cell-based, SU-DIPG-XXV, MIPE5.0, CellTiter-Glo, qHTS, dose response (AID 1347065); conditions: CellTiter-Glo ATP luminescence;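 further: cells exposed to compound for 48 hours before ATP readout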
[6] = growth inhibition of DIPG cells – cell-based, MIPE4.0 library, CellTiter-Glo luminescence, qHTS (AID 1347066; cut-off not given, nearly all actives have AC50 up to about 30 µM;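 further: cells exposed to compound for 48 hours before readout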); conditions: SU-DIPG-VI viability, CellTiter-Glo ATP luminescence
[7] = JHH-DIPG-1 glioma cell viability, MIPE5.0 library, CellTiter-Glo luminescence, qHTS (AID 1347067); conditions: JHH-DIPG-1 glioma viability, CellTiter-Glo ATP luminescence;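 further: cells exposed to compound for 48 hours before readout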
[8] = growth inhibition of DIPG cells – cell-based, MIPE5.0 library, qHTS (AID 1347068; cut-off not given, nearly all actives have IC50 up to about 30 µM;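 on IC50: cells exposed to compound for 48 hours before viability readout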); conditions: SU-DIPG-XXV viability
[9] = viability loss with induced miR-34 in A549 – imaging, A549 dox-inducible miR-34, nuclei and caspase counts, primary screen (AID 1347080;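 active means compounds whose cell count with miR-34 switched on is under 0.7 times the count with it off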); conditions: A549 miR-34 inducible, Hoechst nuclei count, 48 h
[10] = MELAS cybrid and Rieske KO viability enhancers – cell-based, MELAS cybrids, Rieske KO mouse fibroblasts, CellTiter-Glo, primary screen (AID 1508586;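 active means mean z-score across replicates of 1.96 or higher in either the MELAS or the Rieske mutant cell line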;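 further: z relative to plate mean and SD of compound and empty wells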); conditions: low glucose
[11] = viability loss in pontine glioma line – cell-based, SU-DIPG-IV, MIPE4.0, CellTiter-Glo, qHTS, dose response (AID 1347063; cut-off not given, nearly all actives have AC50 up to about 30 µM;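 further: compound exposure lasted 48 hours before the viability readout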); conditions: CellTiter-Glo ATP luminescence
[12] = viability loss in pontine glioma line – cell-based, SU-DIPG-XIII, MIPE5.0, CellTiter-Glo, qHTS, dose response (AID 1347064; cut-off not given, nearly all actives have AC50 up to about 23 µM;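 on AC50: cells exposed to compound for 48 hours before the viability read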); conditions: CellTiter-Glo ATP luminescence
[13] = stronger effect = lower value, cell number ratio, induced over uninduced
[14] = measured here: relative caspase fold change +Dox/-Dox
[15] = measured here: total cells with miR-34 induction, stronger effect = lower value
[16] = measured here: total cells without miR-34 induction
[17] = MELAS cybrid survival, CellTiter-Glo 48 h, stronger effect = higher value
[18] = Rieske KO mouse fibroblast survival, CellTiter-Glo 72 h

Cc1ccc([C@@H]2O[C@H](CO)[C@@H](O)[C@H](O)[C@H]2O)cc1Cc1ccc(-c2ccc(F)cc2)s1
inactive: viability ([1]; at 0.313 µM, OCI-P5x cells, with rucaparib 20 µM, 100% = cells with rucaparib alone) 114% | viability ([1]; at 0.313 µM, OCI-P5x cells, without rucaparib) 110% | viability ([1]; at 1.25 µM, OCI-C5x cells, with rucaparib 10 µM, 100% = cells with rucaparib alone) 119% | viability ([1]; at 1.25 µM, OCI-C5x cells, without rucaparib) 122% | viability ([1]; at 1.25 µM, OCI-P5x cells, with rucaparib 20 µM, 100% = cells with rucaparib alone) 109% | viability ([1]; at 1.25 µM, OCI-P5x cells, without rucaparib) 108% | viability ([1]; at 5 µM, OCI-C5x cells, with rucaparib 10 µM, 100% = cells with rucaparib alone) 117% | viability ([1]; at 5 µM, OCI-C5x cells, without rucaparib) 129% | viability ([1]; at 5 µM, OCI-P5x cells, with rucaparib 20 µM, 100% = cells with rucaparib alone) 105% | viability ([1]; at 5 µM, OCI-P5x cells, without rucaparib) 115%

COc1ccc(-n2c(C)c([N+](=O)[O-])c3ccc(O)cc32)cc1
inactive: outcome [2] | outcome [4] | outcome [5] | outcome [6] | outcome [7] | outcome [8] | fold change [9, 13] 0.881 | z-score [10, 17] 0.252
7330: cell count [9, 16]
6450: cell count [9, 15]
active: AC50 [3] 4.69 µM
0.334: fold change [9, 14]
-3.43: z-score [10, 18]

NC1(C(=O)N[C@@H](CCO)c2ccc(Cl)cc2)CCN(c2ncnc3[nH]ccc23)CC1
active: AC50 [2] 14.8 µM | AC50 [3] 14.8 µM | AC50 [11] 0.662 µM | AC50 [12] 1.48 µM | AC50 [5] 2.09 µM | IC50 [8] 3.72 µM

C[C@](Cc1c[nH]c2ccccc12)(NC(=O)OC1C2CC3CC(C2)CC1C3)C(=O)NC[C@H](NC(=O)CCC(=O)O)c1ccccc1 (some centres undefined)
inactive: outcome [2] | outcome [3] | outcome [11] | outcome [12] | outcome [5] | outcome [6] | outcome [7] | outcome [8]

Cn1cnc2c(F)c(Nc3ccc(Br)cc3F)c(C(=O)NOCCO)cc21
inactive: outcome [6] | fold change [9, 13] 0.958 | z-score [10, 17] 0.0149
0.664: fold change [9, 14]
-0.207: z-score [10, 18]
4350: cell count [9, 15]
active: AC50 [2] 3.72 µM | AC50 [3] 4.18 µM | AC50 [4] 6.62 µM | AC50 [5] 5.25 µM | AC50 [7] 0.833 µM
4540: cell count [9, 16]
